Measurements published in PubChem BioAssay AID651871 (Sanford-Burnham Center for Chemical Genomics, 2012).
Several values for one entry are separate records, joined by “and”; a condition that tells them apart may be missing. Identical values can stand only once.

Tested on: HL-1
Assay: cardiomyocyte survival under oxidative or metabolic stress – cell-based, panel, H9c2 and HL-1, ATP luminescence, set 2, SAR follow-up (AID 651871);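 note: cells exposed to stressor for 2 h before ATP readout; reference of the scale not given here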
Settings: H9c2/HL-1 cardiomyocytes, 2-deoxyglucose stress, with 2-deoxyglucose, run 3, at 79 µM (top of the series)

SMILES | activity (protection/inhibition)
COc1ccc2c(c1OC)C(=O)N1c3ccccc3C(=O)N(Cc3cccc(Cl)c3Cl)C21 (stereo not drawn) | 35.1% and -7.14%
CCOC(=O)c1cccc(NC(=O)CNC(=O)c2cc(-c3cc(OC)c(OC)c(OC)c3)nc3ccccc23)c1 | 95.7%
COc1ccc2nc(-c3cc(OC)c(OC)c(OC)c3)cc(C(=O)NCC(=O)Nc3ccc(C(C)=O)cc3)c2c1 | 38.8%
